Hits are enriched below; roughly 0.57% of the tested compounds scored in any of these assays.
Mtb BioA inh: BioA (M. tuberculosis) enzyme inhibition; purified M. tuberculosis BioA enzyme, plate reader; inhibition, % at 9.99 µM; 0.096% of 360,000 active; AID 602481; in the data active means inhibition above about 40%; inconclusive means no clear call, values can overlap the other calls
Y pestis TopoI: Y. pestis Topo-I inhibition via cleavage products; activity, % at 10 µM; AID 504884; 0.064% of 360,000 active; Y. pestis Topo-I cleavage product accumulation, plate reader; in the data active means activity above about 50%, passing the limit was not always enough; inconclusive means no clear call, values can overlap the other calls
PrP UTR inh: suppresses PrP 5' UTR mRNA reporter expression; AID 488862; inhibition, % (no concentration beside the values); 0.35% of 340,000 active; cell-based PrP 5' UTR mRNA reporter, plate reader; in the data active means inhibition above about 52%; further: 0 = median of the neutral control wells
TcdB GH inh: inhibitors of Clostridioides difficile toxin B glycohydrolase; TcdB glycohydrolase enzymatic assay, plate reader; inhibition, % at 9.99 µM; 0.24% of 350,000 active; AID 652162; in the data active means inhibition above about 10%
PrP UTR cherry: prion 5' UTR mRNA inhibition, cherry-pick retest; shares compounds with PrP UTR inh; cell-based prion protein 5' UTR reporter, plate reader; inhibition, % at 2.5 µM; 48% of 1,100 active; AID 504592; in the data active means inhibition above about 54%; inconclusive means no clear call, values can overlap the other calls
Active calls of the source: *; ? = inconclusive; · = no result shown.

SMILES	Mtb BioA inh	Y pestis TopoI	PrP UTR inh	TcdB GH inh	PrP UTR cherry
CCOc1ccc(OCC(=O)Nc2cccc(S(=O)(=O)NC3=NCCC3)c2)cc1	1	1	0	1	·
C[C@H]1CN([C@@H](C)CO)C(=O)c2cc(-c3ccccc3F)cnc2O[C@@H]1CN(C)Cc1ccccc1	0	·	·	1	·
Cc1cnc(NC(=O)c2ccc3c(c2)OCCO3)s1	0	1	81*	0	73*
C[C@H]1CN([C@@H](C)CO)C(=O)c2cc(NS(=O)(=O)c3ccccc3)ccc2O[C@H]1CN(C)Cc1ccc2c(c1)OCO2	1	·	·	0	·
COc1cccc2c1C(=O)c1c(O)c3c(c(O)c1C2=O)C[C@@](O)(C(=O)CO)C[C@@H]3O[C@H]1C[C@H](N)[C@@H](O)[C@H](C)O1	-11	-11	75*	·	87*
Cc1ccc(SC(C)c2nc(-c3ccccc3)no2)cc1 (stereo unspecified)	·	20	75*	·	-13
CC12CCC(O)CC1CCC1C2CCC2(C)C(C3=CC(=O)OC3)CCC12O (stereo unspecified)	·	6	79*	1	82*
COc1ccc(C(=O)/C=C/c2ccc(O)cc2)c(O)c1CC=C(C)C	-4	-39	-25	-1	·
COc1cccc(C#Cc2ccc3c(c2)[C@@H]2[C@@H](CCN2S(=O)(=O)c2ccccc2)[C@@H](CO)N3)c1	·	·	·	-2	·
O=C(N/N=C\c1ccc(O)c([N+](=O)[O-])c1)c1ccccc1-n1cccc1	-3	-2	1	·	·
O=C(C[C@@H]1CC[C@@H](NS(=O)(=O)c2ccc(F)cc2)[C@@H](CO)O1)NCc1ccncn1	2	·	·	0	·
Clc1ccccc1N=Nc1ccccn1	·	-6	68*	0	-22
C[C@]12CC[C@H](O)C[C@H]1CC[C@@H]1[C@@H]2C[C@@H](O)[C@]2(C)[C@@H](C3=CC(=O)OC3)CC[C@]12O	0	5	59*	-4	66*
CCOC(=O)C1(CCc2ccccc2)CCN(C(=O)CCn2cncn2)CC1	·	11	81*	1	-48
NNC(=S)NC1CCCCC1	-2	-4	80*	0	-18
CC(C)c1nnc(NC(=O)c2ccc3c(c2)OCO3)s1	·	0	54*	1	?
CCC(=O)N1CC2(C1)[C@H](c1ccccc1)[C@@H](CO)N2C(=O)NC(C)C	·	·	·	0	·
COc1ccc(NC(=O)C(=O)NCC(c2ccco2)N2CCc3ccccc32)cc1 (stereo unspecified)	-1	-4	53*	·	80*
COc1ccc2c3c([nH]c2c1)[C@H](CO)N(C(=O)NC(C)C)CC31CN(C(=O)NC(C)C)C1	·	·	·	2	·
O=C(c1cnccn1)N1CC[C@@H]2[C@H]1c1cc(-c3cccc(F)c3)ccc1N[C@@H]2CO	·	·	·	0	·
C[C@@H]1CN([C@H](C)CO)C(=O)c2cc(NS(=O)(=O)c3ccc(F)cc3)ccc2O[C@@H](C)CCCCO[C@@H]1CN(C)S(=O)(=O)c1cn(C)cn1	1	·	·	2	·
COc1cc(/C=N/n2c(-c3ccccc3)n[nH]c2=S)cc(OC)c1O	11	-1	-48	-1	·
Cc1cc(C(=O)Nc2cccc3c2O[C@H](CN(C)C(=O)Nc2ccc(F)cc2)[C@@H](C)CN([C@@H](C)CO)C3=O)n(C)n1	0	·	·	-2	·
COc1ccc(CN(C)C[C@@H]2OCCCC[C@H](C)Oc3ccc(NS(=O)(=O)c4c(C)noc4C)cc3C(=O)N([C@@H](C)CO)C[C@H]2C)cc1	·	·	·	1	·
CCOC(=O)NC(=O)/C(C#N)=N\Nc1cccc(OC)c1	·	4	-14	3	·
SMILES	Mtb BioA inh	Y pestis TopoI	PrP UTR inh	TcdB GH inh	PrP UTR cherry
C=C1C(=O)OC2CC(C)C3C=CC(=O)C3(C)C(O)C12 (stereo unspecified)	·	-8	26	·	·
COc1cc2c(cc1OC)C(Cc1ccc(O)cc1)NCC2 (stereo unspecified)	-1	9	-24	2	·
CCCn1c(SCC(=O)N2CCN(c3ccccc3)CC2)nc2ccccc2c1=O	1	17	-5	·	·
COCC(=O)Nc1ccc2c(c1)OC[C@H](C)N(C(=O)Cc1cccnc1)C[C@@H](C)[C@H](OC)CN(C)C2=O	·	·	·	-1	·
Cc1cc(C2=NNC(=NC3CC3)SC2)c(C)n1-c1ccccc1F	·	1	94*	1	96*
CO[C@@H]1CN(C)C(=O)c2ccc(NC(=O)C3CC3)cc2OC[C@@H](C)N(C(=O)c2cnccn2)C[C@@H]1C	·	·	·	-1	·
COC(=O)Cc1[nH]n(-c2nc3ccccc3s2)c(=O)c1C(C)=Nc1ccc(C)cc1	·	4	92*	0	92*
Cc1nn(-c2ccccc2Cl)c(Cl)c1/C=N/Nc1cccc(C(=O)O)c1	·	1	77*	·	64*
CC=Cc1ccc2n(c1=O)C[C@H]1[C@H](CO)[C@@H](C(=O)NCCc3ccccc3)N(C(=O)CC)[C@@H]21 (mixture of isomers)	0	·	·	0	·
CC(=O)O[C@H]1C(=O)[C@]2(C)[C@H]([C@H](OC(=O)c3ccccc3)[C@]3(O)C[C@H](OC(=O)[C@H](O)[C@@H](NC(=O)c4ccccc4)c4ccccc4)C(C)=C1C3(C)C)[C@]1(OC(C)=O)CO[C@@H]1C[C@@H]2O	-2	31	53*	2	89*
O=C(C[C@H]1CC[C@@H]2[C@H](COC[C@@H](O)CN2Cc2ccccc2F)O1)N[C@H]1CCN(Cc2ccccc2)C1	1	·	·	-1	·
CC1CCC/C=C/C2CC(O)CC2C(O)/C=C/C(=O)O1 (stereo unspecified)	-1	-3	83*	·	88*
COCC(=O)Nc1ccc2c(c1)OC[C@H](C)N(C(=O)C1CCCC1)C[C@H](C)[C@@H](OC)CN(C)C2=O	-2	·	·	·	·
N=c1c2c(n(Cc3ccc([N+](=O)[O-])cc3)c3c1CCC3)CCCC2	·	-8	80*	2	-2
C[C@H](CO)N1C[C@H](C)[C@@H](CN(C)C(=O)Nc2ccccc2)Oc2c(NC(=O)c3ccncc3)cccc2C1=O	-1	-4	62*	-2	-25
CCOC(=O)CC/C(C)=N\N=C1\SC(CC(=O)O)C(=O)N1c1ccccc1 (stereo unspecified)	·	0	85*	1	-18
Cc1ccc(C(=O)Nc2ccc(O)cc2C(=O)O)cc1	-1	3	3	·	·
COc1ccccc1N1CCN(C(=O)c2cc3n(n2)C(C(F)(F)F)CC(c2ccco2)N3)CC1 (stereo unspecified)	-1	31	-8	·	·
COc1ccc(CC(=O)Oc2ccccc2C)cc1	1	6	58*	1	-12
Cc1csc(NC(=O)CCc2c(C)nc3cc(-c4ccc(Cl)cc4)nn3c2C)n1	1	9	50*	0	59*
COc1ccc(OC)c2[nH]c(C(=O)N3CCC(C(=O)O)CC3)cc12	-3	0	2	0	·
CN1C(=O)c2cc(NC(=O)c3cscn3)ccc2OC[C@H]2O[C@@H](CC(=O)N3CCCCC3)CC[C@H]21	1	·	·	-1	·
CCOC(=O)NC(=O)/C(C#N)=N/Nc1c(F)cccc1F	·	-1	61*	·	30
O=C(Cc1ccc(Cl)cc1)Nc1ccc(C(=O)N2CCOCC2)cc1	·	-5	63*	3	-12
CN(C)c1ccc(/C=N/N=C2/NC(=O)/C(=C/c3ccc([N+](=O)[O-])cc3)S2)cc1	-2	0	63*	·	31
Cc1ccc(Cc2c(C)nc3nc(SCC(=O)N4CCC5(CC4)OCCO5)nn3c2C)cc1	·	31	-33	·	·
Cc1ccc(C(=O)Sc2cccccc2=O)cc1	-2	5	57*	-1	?

Screening results (PubChem BioAssay)
